{
  "source": "the supplement of paper PMC6555819",
  "data": [
    {"tested_on": "THRa homodimer (NR concentration 90 nM)", "assay": "PBM binding z-score (relative to random genomic background probes); higher = stronger binding; sequences stand for … in GC…GCGATTGACAGCGTAGAATGAAGG", "method_in_brief": "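Each nuclear receptor dimer, without ligand, was incubated for 1 h on custom Agilent 4×180K protein-binding microarrays. Binding was detected with antibodies against each partner (one per run), and scanned fluorescence was regression-normalized. The binding z-scores are referenced to random human genomic background probes.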", "values": [
      {"sequence": "TCTATTAGTTAAAGGGCAACCGACGAGTCCGTTT", "PBM binding z-score": -0.0439},
      {"sequence": "AGAACGAGGGCACGCTTAGTTGATAGCAGAGTAG", "PBM binding z-score": 0.257},
      {"sequence": "AGAATGAGGTTACCAAAGATCTGGGAAACGCTTG", "PBM binding z-score": 0.542},
      {"sequence": "TGTCAAAGTTCAACGGTAACGTAAGTATCCACAC", "PBM binding z-score": -0.415},
      {"sequence": "TTACCAAGGTGAAAGATCGTTGATGCACGCCTTG", "PBM binding z-score": 0.109},
      {"sequence": "CGAACTAGGTCATCCAGGACAGTGTATACATTGA", "PBM binding z-score": 2.17},
      {"sequence": "TCTTGTAGATCTAAGGTTAAGAAAGCCGAAGCCT", "PBM binding z-score": 1.26},
      {"sequence": "TCTATAAGTTGAAGGGCAACCGACGAGTCCGTTT", "PBM binding z-score": 0.137},
      {"sequence": "AGAACGAGGGCACCCTGAGTTGATAGCAGAGTAG", "PBM binding z-score": -0.12},
      {"sequence": "GCTAGTTGGTCAGTGAAAGGTCACACACCGGTCG", "PBM binding z-score": 1.71},
      {"sequence": "TCTAGAAGGCCAGAGGGTCACTCAAGAGGTACGG", "PBM binding z-score": -0.0793},
      {"sequence": "TCATATTGGTAAACAGGTGAAAGTCCGTAAGTTA", "PBM binding z-score": 0.5},
      {"sequence": "CCTCGGAGGACAACAGGAGGTCAGAGATGCCAGA", "PBM binding z-score": 1.02},
      {"sequence": "GCGATTGGGGCATCAGCAGGTTACCATAACTTAA", "PBM binding z-score": 0.429},
      {"sequence": "CCTTACGGGTCACTGACAGGTTATAGCCTTTGGA", "PBM binding z-score": 0.294},
      {"sequence": "TTACCAAGGAGAGCTGAGGTCGTTGATCCAACTC", "PBM binding z-score": 1.2},
      {"sequence": "AGTCAAAGTCCATCTAGGTAACGTAAGATATGCT", "PBM binding z-score": 0.0644},
      {"sequence": "CTAACGAGGGCATGAGTTGATAGCAAATGCCGAT", "PBM binding z-score": 0.0031},
      {"sequence": "CCGAGTAGGTTATTGGGCATTCAGGCAACGGTGA", "PBM binding z-score": 0.103},
      {"sequence": "CCGACTGGGGCATGAGGTTACCATAAGCCAGCCC", "PBM binding z-score": 0.853},
      {"sequence": "ATCGAAAGATCGAGGTGAGTATAGAGAAAGGGAA", "PBM binding z-score": 0.245},
      {"sequence": "TATACCGGGTCAAAGGCCAGAGTACGAATGTCGA", "PBM binding z-score": 0.712}
    ]}
  ]
}
